# PubChem BioAssay (EPA / NIEHS)
# Calls of active or inactive are those of the source. Rule for the calls: active = hit-call score of the fitted dose curve at least 0.9, where 1 is the maximum; inactive = score below 0.9.
# Assay: ATG_DR4_LXR_CIS: Attagene CIS-FACTORIAL HepG2 Assay for human Liver X Receptor (LXR), DR4 submotif (AID 2282929)
# Conditions: HepG2 Attagene DR4 cis-reporter, mRNA transcription; actives raise or lower the signal
# Description: ATG_CIS is a cell-based, multiplexed-readout assay that uses HepG2, a human liver cell line, with measurements taken at 24 hours after chemical dosing in a 24-well plate.ATG_DR4_LXR_CIS is one of 52 assay component(s) measured or calculated from the ATG_CIS assay. It is designed to make measurements of mRNA induction, a form of inducible reporter, as detected with fluorescence intensity signals by Reverse transcription polymerase chain reaction (RT-PCR) and Capillary electrophoresis technology.Data from the assay component ATG_DR4_LXR_CIS was analyzed into 1 assay endpoint. This assay endpoint, ATG_DR4_LXR_CIS, was analyzed with bidirectional fitting relative to DMSO as the negative control and baseline of activity. Using a type of inducible reporter, measures of mRNA for gain or loss-of-signal activity can be used to understand the reporter gene at the transcription factor-level as they relate to the gene NR1H2 and NR1H3. Furthermore, this assay endpoint can be referred to as a primary readout, because this assay has produced multiple assay endpoints where this one serves a reporter gene function. To generalize the intended target to other relatable targets, this assay endpoint is annotated to the nuclear receptor intended target family, where the subfamily is non-steroidal.
# Human liver HepG2 cells are transiently transfected with multiple reporter transcription units (MRTUs) in 6-well plates using FuGene 6 reagent (Roche; 3 ml FuGene/1 mg DNA). The MRTU constructs are regulated by a cis-regulating element (promoter). […] A major difference between the CIS and TRANS system is that in CIS activities of endogenous TFs are measured, whereas the TRANS assay evaluates changes in activities of exogenous, chimeric NR-Gal4 proteins. […] At the end of 24 hour incubation, total RNA was isolated using TriZol reagent (Invitrogen). The isolated RNA is then reverse-transcribed using oligo(dT) primer and Mo-MLV reverse transcriptase (Invitrogen) with DNAse I (Ambion) treatment for 30 min. The one-tenth of the produced cDNA was amplified by PCR using Taq DNA polymerase (Invitrogen) and two reporter sequence-specific primers. The PCR products were fluorescently labeled by primer extension with 6-arboxyfluorescein (6-FAM) 5'-labeled reporter sequence-specific primer (2 min at 95 C, 20 s at 68 C and 10 min at 72 C) and these products were digested with 5U of HpaI (New England Biolabs) for 2h at 37 C. The fragments were purified using Qiaquick PCR columns (Qiagen), analyzed on an ABI 3130xL genetic analyzer (Applied Biosystems) with peak positions identified by using a set of X-rhodamine (ROX)-labeled MapMarker1000 molecular weight standards (BioVentures). The raw capillary electrophoresis data was processed using Attagraph software (Attagene).
Compound,outcome,AC50
N#CCCNCCC#N,inactive,
ClCCOCCOCCCl,inactive,
CC12CCC(C1)C(C)(C)C2O (stereo not given),inactive,
CCCCCCCCCCCCCC(=O)OCC,inactive,
CCCCCCCCOS(=O)(=O)O,inactive,
CN(C)C,inactive,
CC(C)(O)C(=O)c1ccc(OCCO)cc1,inactive,
C=C(C)C(=O)OCCN(C)C,inactive,
CC(C)=CCCC(C)=CC(=O)O,inactive,
CCCCC(CC)COCCO (stereo not given),inactive,
CC(=O)CCC(=O)O,inactive,
Nc1ccc(O)c(N)c1,inactive,
CC1=CCC(=C(C)C)CC1,inactive,
CC(=O)Oc1c(C)c(C)c2c(c1C)CC[C@@](C)(CCC[C@H](C)CCC[C@H](C)CCCC(C)C)O2,inactive,
CC(=O)c1ccc(C)cc1,inactive,
CC(=N[Si](C)(C)C)O[Si](C)(C)C,inactive,
CC(C)(CO)CO,inactive,
CC(=O)CCC=C(C)CCC=C(C)C,inactive,
CCCCC1CCCCC(=O)O1 (stereo not given),inactive,
CC1(C)CC(=O)CC(C)(C)N1,inactive,

Compound,outcome,AC50
CC(=O)c1ccc2ccccc2c1,inactive,
CC(=O)c1cccnc1,inactive,
CCCO,inactive,
OC[C@@H](O)[C@H](O)[C@@H](O)[C@@H](O)CO,inactive,
C=CC(O)CCCCC (stereo not given),,37.3 µM (active)
O=C(O)c1cc2ccccc2cc1O,inactive,
Cc1cc(N)n(-c2ccccc2)n1,inactive,
CCC(=O)OCC=Cc1ccccc1,inactive,
CCOC(=O)CC1(C)OCC(C)O1 (stereo not given),inactive,
CC(=O)CCc1ccc(O)cc1,inactive,
CCCCCCOC(C)=O,inactive,
CC1(C)[C@H](C=C(Cl)Cl)[C@H]1C(=O)OCc1cccc(Oc2ccccc2)c1,inactive,
S=c1[nH][nH]c(=S)s1,inactive,
CC(=O)OC(C)(C)C1CC=C(C)CC1 (stereo not given),inactive,
CCCCCCCCCCCCCCCCCC(=O)OCCCCCCCCCCCCCC(C)C,inactive,
CCCCOC(=O)C(C)OC(=O)CCC (stereo not given),inactive,
C=CCCCCCCCCC(=O)OCC,inactive,
CCCCCCOc1ccc(O)cc1,,44.1 µM (active)
CCCCCCCCSCc1cc(C)c(O)c(CSCCCCCCCC)c1,inactive,
CCCCOCCOC(=O)c1ccccc1C(=O)OCCOCCCC,,55.8 µM (active)
